Reference: PubChem BioAssay (NCI)
This is part of a sample that, as a whole, favours compounds with a hit. Of some 83,000 tested, about 20% had one in any assay.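 Growth was measured after 48 h exposure to one concentration of compound in 96-well plates. Values under 10 count as active.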 Activity calls are given as the source filed them.

Each compound was assayed on SF-295 CNS (assay: NCI-60 one-dose screen, 48 h (100 = growth as untreated, 0 = no growth, -100 = all killed)). Conditions: 10 µM unless noted.

Structure (SMILES)	growth
O=C1NN(C(=O)c2ccc(O)cc2)C(c2ccccc2)=N/C1=C\c1cn(-c2ccccc2)nc1-c1ccccc1	95% (inactive)
COC(=O)/C(=C\c1ccc(OC)cc1)C(=O)N1c2ccccc2Sc2ccccc21	38.8% (inactive)
COc1ccc(Oc2nc(Nc3ccc(N4CCOCC4)nc3)ncc2NC(=O)c2cc(OC)cc(OC)c2)cc1	83.7% (inactive)
NC(=O)c1c(NC(=O)c2ccc(C(F)(F)F)cc2Cl)sc2c1CCC(=O)C2	-27.2% (active)
O=C(NCCOCCOCCOCCNC(=O)c1cc2c(o1)C(=O)c1ccccc1C2=O)NC12CC3CC(CC(C3)C1)C2	-91.9% (active)
COC(=O)c1ccc(CSc2nnc(-c3ccncc3)o2)cc1	109% (inactive)
CCCc1nc2ccccn2c1Nc1ccc(C(=O)NO)cc1	93.8% (inactive)
Fc1ccc(Nc2ccc3cc(OCCCN4CCOCC4)ccc3n2)cc1F	19.7% (inactive)
C=C1c2c(C)nn(-c3ccc(S(N)(=O)=O)cc3)c2N(C)C23CC1C1(C)c4c(C)nn(-c5ccc(S(N)(=O)=O)cc5)c4N(C)C(C)(CC12)C3 (configuration not stated)	30.1% (inactive)
C=C1c2c(C)nn(-c3ccc(NC(C)=O)cc3)c2N(C)C23CC1C1(C)c4c(C)nn(-c5ccc(NC(C)=O)cc5)c4N(C)C(C)(CC12)C3 (configuration not stated)	35.6% (inactive)
C[C@@H]1CC[C@@H]2[C@@H]1[C@H](OC(=O)c1ccc3ccccc3c1)[C@]1(C3CCCCC3)C[C@@H](OC(=O)CO)[C@@]2(C)O1	68.2% (inactive)
CC(C)(C)c1ccc(C(=O)Nc2sc3c(c2C(N)=O)CCC(=O)C3)cc1	-48.3% (active)
